Most compounds without a hit are left out; they make up all but 6.7% or so of the library.
Pf Dd2 growth: P. falciparum Dd2 growth inhibition. SYBR Green, 72 h; stronger effect = lower value. activity change, % at 10 µM. 2.3% of 94,000 active; in the data active = activity change below about -80%; inconclusive = no clear call, values can overlap the other calls
C diff growth: C. difficile growth inhibition | Clostridium difficile clinical isolate growth, OD600, 24 h; stronger effect = lower value | growth activity, negative = inhibition, % at 16 µg/mL (by protocol) | 0.25% of 86,000 active;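 active = mean growth activity at or below -80% and every replicate also at or below -80%; inconclusive = mean at or below -80% but some replicate above -80%; inactive = mean growth activity above -80%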;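 note: 0% = DMSO wells and -100% = levofloxacin 16 µg/mL wells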
T cruzi growth-1: blocks T. cruzi growth in NIH3T3 culture. 5.9% of 77,000 active. AID 624255. inhibition, % at 8.34 µM. T. cruzi beta-gal in NIH3T3, GalScreen luminescence, 90 h;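 active = mean inhibition above about 93%, with at least 55% of replicates each passing it, limit read from the data, passing the limit was not always enough; inconclusive = only one of those two conditions holds; inactive = neither condition holds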
T cruzi growth-2: Trypanosoma cruzi proliferation inhibition. shares compounds with T cruzi growth-1. T. cruzi beta-gal in NIH3T3, GalScreen luminescence, 90 h. inhibition, % at 8.35 µM. 72% of 5,600 active;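 active = mean replicate inhibition above about 95% and at least 55% of replicates individually reaching it, limit read from the data; inconclusive = only one of the two criteria is met; inactive = neither criterion is met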
T cruzi growth-3: Trypanosoma cruzi proliferation inhibition. T. cruzi beta-gal in NIH3T3, GalScreen luminescence, 90 h. shares compounds with T cruzi growth-1. inhibition, % at 2.09 µM. AID 651740. 21% of 5,600 active;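 active = mean inhibition above about 95%, with at least 55% of replicates also reaching it, limit read from the data; inconclusive = meets just one of the two conditions; inactive = meets neither condition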;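 note: plate controls were neutral control median for no effect and positive control median for full effect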
NIH3T3 tox: cytotoxicity in mouse NIH/3T3 fibroblasts. shares compounds with T cruzi growth-1. NIH/3T3 viability, CellTiter-Glo ATP luminescence, 90 h. cytotoxicity (signal decrease), % at 8.35 µM. 14% of 5,600 active;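 active = mean signal decrease across replicates above about 35% based on untreated-well scatter, with enough replicates individually passing, limit read from the data; inconclusive = no rule stated though some were filed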;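 note: 0% = median of neutral control wells and 100% = median of positive control wells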
3T3 cytotox 2: kills mouse NIH/3T3 fibroblasts; shares compounds with T cruzi growth-1; NIH/3T3 viability, CellTiter-Glo ATP luminescence, 90 h; inhibition, % at 24.9 µM; 56% of 5,600 active; AID 651744;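 active = mean loss of cell viability signal at or above a set limit, and enough replicates individually reaching it; inconclusive = meets only the mean limit or only the replicate share; inactive = meets neither condition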;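 note: 0% = median of neutral control wells and 100% = median of positive control wells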
* hit, by the source's call; u = inconclusive; x = no result given.

SMILES | Pf Dd2 growth | C diff growth | T cruzi growth-1 | T cruzi growth-2 | T cruzi growth-3 | NIH3T3 tox | 3T3 cytotox 2
COc1ccccc1-c1ccc2c(c1)O[C@H](CN(C)C(=O)c1cccnc1)[C@@H](C)CN([C@@H](C)CO)S2(=O)=O | 7.6 | 0.7 | x | x | x | x | x
Cc1cccc(-c2ccc([C@@H]3[C@@H](CO)N4CCCCN(C(=O)c5ccc6c(c5)OCO6)C[C@H]34)cc2)c1 | 2.6 | -0.1 | 106.4* | 103.9* | 35.2 | 26.3 | 103.4*
CN1C(=O)c2cc(NC(=O)c3cnccn3)ccc2OC[C@H]2O[C@@H](CC(=O)NC3CCC3)CC[C@@H]21 | -5.4 | -3.3 | 13.3 | x | x | x | x
O=C(NCCN1CCCCC1)[C@@H]1N[C@@H]2c3ccc(-c4ccncc4)c(=O)n3C[C@@H]2[C@H]1CO | -5.9 | x | 101.3* | -17.1 | -10.7 | -9.4 | -25.6
C[C@H](CO)N1C[C@H](C)[C@H](CN(C)Cc2ccncc2)Oc2ccc(NC(=O)c3ccncc3)cc2C1=O | -10.3 | -4.3 | -0.3 | x | x | x | x
CN(C)CC(=O)N1[C@@H](C#N)[C@H](c2ccc(C#CC3CCCCC3)cc2)[C@@H]1CO | -32.0 | -0.4 | 102.1* | 98.1* | 37.7 | 19.7 | 104.2*
COc1ccc2c3c([nH]c2c1)[C@H](CO)N(Cc1nccs1)CC31CN(Cc2ccncc2)C1 | -33.6 | 9.9 | x | x | x | x | x
CN(C)CC(=O)N1CCCCN2[C@H](CO)[C@H](c3ccc(-c4cccnc4)cc3)[C@@H]2C1 | -16.1 | 5.2 | 63.8 | x | x | x | x
C[C@@H]1CN([C@H](C)CO)S(=O)(=O)c2ccc(-c3ccc(F)cc3)cc2O[C@@H]1CN(C)C(=O)C1CCCCC1 | -19.6 | -2.2 | 107.7* | 103.5* | 91.9 | 28.2 | 101.6*
O=C(CN1CCOCC1)N1CCCCN2[C@H](CO)[C@@H](c3ccc(/C=C/c4ccccc4)cc3)[C@H]2C1 | -5.9 | -2.4 | 9.8 | x | x | x | x
N#C[C@@H]1[C@@H](c2ccc(-c3ccccc3F)cc2)[C@H](CO)N1C(=O)C1CC1 | -4.0 | 7.0 | 62.8 | x | x | x | x
CCC(=O)N1CC2(C1)[C@H](c1ccc(-c3ccccc3C)cc1)[C@H](CO)N2C(C)=O | -46.4 | -11.7 | x | x | x | x | x
C/C=C/c1ccc2c(c1)O[C@H](CN(C)C(=O)Nc1ccc(F)cc1)[C@H](C)CN([C@@H](C)CO)S2(=O)=O | -1.6 | 5.6 | 77.2 | x | x | x | x
CC(C)CC#Cc1cnc2c(c1)C(=O)N([C@@H](C)CO)C[C@@H](C)[C@@H](CN(C)C(=O)Nc1cc(F)ccc1F)O2 | -57.4 | 3.4 | u | 103.6* | 42.1 | 36.1* | 73.5*
Cc1ccc(-c2ccc([C@@H]3[C@@H](CO)N4CCCCN(C(=O)Nc5cccc(F)c5)C[C@@H]34)cc2)cc1 | -19.9 | 65.0 | 104.8* | 89.2 | u | 68.8* | 104.8*
C[C@@H]1CN([C@H](C)CO)C(=O)c2cc(/C=C/c3ccccc3)cnc2O[C@@H]1CN(C)C(=O)c1ccccc1 | -60.8 | 2.6 | 57.9 | x | x | x | x
CC(=O)Nc1ccc2c(c1)C(=O)N(C)[C@H]1CC[C@H](CC(=O)Nc3ccc(C)cc3)O[C@@H]1CO2 | 4.7 | -1.2 | 11.1 | x | x | x | x
C/C=C/c1cnc2c(c1)C(=O)N([C@@H](C)CO)C[C@@H](C)[C@H](CN(C)C(=O)CN1CCOCC1)O2 | -0.4 | 2.6 | 47.8 | x | x | x | x
C/C=C/c1ccc2c(c1)O[C@H](CN(C)Cc1ccc(F)cc1)[C@@H](C)CN([C@@H](C)CO)S2(=O)=O | -5.6 | 30.8 | 117.4* | u | 89.1 | 7.6 | 103.6*
C[C@@H]1CN([C@H](C)CO)C(=O)c2cccc(NC(=O)C3CCCCC3)c2O[C@H]1CN(C)S(=O)(=O)c1ccc(Cl)cc1 | -9.6 | -8.2 | 76.9 | x | x | x | x
Cc1ccc(S(=O)(=O)N(C)C[C@@H]2OCCCC[C@H](C)Oc3ccc(NC(=O)c4ccccc4)cc3C(=O)N([C@H](C)CO)C[C@H]2C)cc1 | -81.0* | x | 101.0* | 99.0* | 26.9 | 9.0 | 48.9*
C[C@@H]1CN([C@H](C)CO)C(=O)Cc2cc(NC(=O)Nc3ccc(F)cc3)ccc2O[C@H]1CN(C)Cc1ccc(C(=O)Nc2ccccc2N)cc1 | -39.1 | 8.5 | x | x | x | x | x
C[C@@H]1CCCCO[C@@H](CN(C)S(=O)(=O)c2ccc(F)cc2)[C@H](C)CN([C@H](C)CO)C(=O)c2cc(NC(=O)NC3CCCCC3)ccc2O1 | -72.0 | 16.5 | 80.9 | x | x | x | x
COc1ccc(CN(C)C[C@@H]2Oc3c(NC(=O)c4ccncc4)cccc3C(=O)N([C@@H](C)CO)C[C@H]2C)cc1 | -0.4 | -1.3 | 105.3* | 85.6 | 79.5 | 22.5 | 26.2*
COc1cccc(S(=O)(=O)N2CCCCN3[C@@H](CO)[C@H](c4ccc(-c5cccnc5)cc4)[C@@H]3C2)c1 | 4.0 | -8.1 | 106.8* | 99.9* | 42.6 | u | 38.2*
SMILES | Pf Dd2 growth | C diff growth | T cruzi growth-1 | T cruzi growth-2 | T cruzi growth-3 | NIH3T3 tox | 3T3 cytotox 2
C[C@H](CO)N1C[C@H](C)[C@@H](CN(C)Cc2ccc(Oc3ccccc3)cc2)Oc2c(NC(=O)NC3CCCCC3)cccc2C1=O | -19.2 | 4.1 | u | 108.4* | 88.5 | -13.6 | 105.6*
CC(C)NC(=O)Nc1ccc2c(c1)C(=O)N([C@H](C)CO)C[C@H](C)[C@@H](CN(C)C(=O)Nc1ccc(C(F)(F)F)cc1)OCCCC[C@@H](C)O2 | -12.1 | -0.9 | 46.3 | x | x | x | x
O=C(c1ccccn1)N1CC(=O)N2[C@H](CO)[C@H](c3ccc(C4=CCCC4)cc3)[C@@H]2C1 | 20.0 | -0.8 | x | x | x | x | x
O=S(=O)(c1ccc(-c2ccccc2)cc1)N1C[C@@H]2N[C@H](C1)C2c1ccc(-c2cncnc2)cc1 (stereo not given in full) | 1.9 | 5.0 | x | x | x | x | x
CCCC#Cc1ccc2c(c1)O[C@@H](CN(C)Cc1ccccn1)[C@H](C)CN([C@H](C)CO)S2(=O)=O | x | 0.7 | u | 96.9* | 28.1 | 68.7* | 105.3*
C[C@H]1CCCCO[C@@H](CN(C)Cc2ccc(C(=O)O)cc2)[C@@H](C)CN([C@@H](C)CO)C(=O)c2cc(NC(=O)C3CCCCC3)ccc2O1 | 10.1 | -2.3 | -17.9 | x | x | x | x
Cc1ccc(S(=O)(=O)Nc2ccc3c(c2)C(=O)N([C@H](C)CO)C[C@@H](C)[C@@H](CN(C)Cc2ccc(C(F)(F)F)cc2)OCCCC[C@H](C)O3)cc1 | -79.7 | 1.9 | x | x | x | x | x
Cc1ccc(S(=O)(=O)N(C)C[C@@H]2OCCCC[C@H](C)Oc3ccc(NC(=O)Nc4c(C)noc4C)cc3C(=O)N([C@H](C)CO)C[C@@H]2C)cc1 | -58.1 | -8.6 | -7.1 | x | x | x | x
COCC(=O)N1CC(=O)N2[C@H](C1)[C@@H](c1ccc(C#CC3CCCCC3)cc1)[C@@H]2CO | -35.7 | -19.0 | x | x | x | x | x
